Screening data (PubChem BioAssay)
TWEAK Fn14 block – TWEAK-Fn14 signaling inhibition; TWEAK-stimulated Fn14 reporter cells, luciferase luminescence, 8 h; inhibition, % at 10 µM; hit rate 2% among 360,000; in the data active means inhibition above about 50%
HSP90 refold inh – HSP90 refolding inhibition in rabbit reticulocyte lysate; luciferase refolding luminescence, 3 h; inhibition, % at 5.6 µM; hit rate 0.91% among 290,000; AID 1789;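 active means inhibition above the screen-wide mean plus 3 SD, computed separately per campaign, cut at about 16% in these data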;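 further: 0% = DMSO wells and 100% = 60 µM geldanamycin wells; inhibitors lower the luminescence because luciferase stays unfolded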
LGR2 antag – blocks bursicon-induced cAMP signaling via Drosophila LGR2 | inhibition, % at 9.99 µM | HEK293 LGR2, CRE-luciferase, bursicon-stimulated, 4 h | hit rate 0.35% among 380,000;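 active means drop in luminescence signal, shown as inhibition above about 50% in the replicate tests, limit read from the data, passing the limit was not always enough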;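 further: agonist challenge used bursicon conditioned medium at about half maximal strength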
TROY signal inh – blocks TROY-dependent signaling in reporter cells; Q293 LMP1-TROYcd NF-kB luciferase reporter, 4 h; inhibition, % at 10 µM; hit rate 0.98% among 360,000; AID 1347056;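 active means compounds whose plate-normalised and pattern-corrected inhibition of the luciferase reporter signal at the single screening dose is 50% or more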
* marks the source's active call; other numbers are inactive results. Most compounds without a hit are left out; they make up all but 2.2% or so of the library.

Screening C=CC(=O)N1C/C(=C/c2ccc(F)cc2)C(=O)/C(=C\c2ccc(F)cc2)C1 returned TWEAK Fn14 block 106*, LGR2 antag 101* and TROY signal inh 79*.
CC(=O)NS(=O)(=O)c1ccc(NC(=O)c2cccc(S(=O)(=O)N3CCc4ccccc43)c2)cc1 was read as TWEAK Fn14 block 3, HSP90 refold inh -2, LGR2 antag -9 and TROY signal inh 1.
For CN(CC(=O)NCCCN1CCOCC1)S(=O)(=O)c1ccc(Br)cc1 the results were TWEAK Fn14 block 63* and HSP90 refold inh 4.
`Cc1ccc(C2CC(C(F)(F)F)n3nc(C(=O)NCc4c(C)nn(C)c4C)c(Cl)c3N2)cc1` (stereo not given) gave TWEAK Fn14 block 34, HSP90 refold inh 3 and TROY signal inh 58*.
Screening O=C(C[C@H]1C[C@@H]2c3cc(NC(=O)Nc4ccccc4)ccc3O[C@@H]2[C@@H](CO)O1)NCc1cccc(F)c1 returned LGR2 antag 2.
`N#C/C(=C\C=C\c1ccccc1[N+](=O)[O-])C(=O)NCc1ccccc1` gave TWEAK Fn14 block 88*, HSP90 refold inh 5, LGR2 antag 21 and TROY signal inh 26.
`CCNC(=O)NC(=O)CSc1nnc(-c2c[nH]c3ccccc23)o1` gave TWEAK Fn14 block -6, HSP90 refold inh -3, LGR2 antag 11 and TROY signal inh 2.
CCC(C)NS(=O)(=O)c1ccc(S(=O)(=O)N(CCc2ccc(OC)c(OC)c2)Cc2cccs2)cc1 (stereo not given) was read as TWEAK Fn14 block 55*, HSP90 refold inh 2, LGR2 antag 20 and TROY signal inh 31.
`COc1ccc(C(=O)N2CCCc3ccccc32)cc1Br` gave TWEAK Fn14 block -9, HSP90 refold inh 1 and TROY signal inh 19.
Screening N#Cc1c(SCc2ccc(Cl)cc2)sc(C(=O)c2ccccc2)c1N returned TWEAK Fn14 block 89*, HSP90 refold inh -4 and TROY signal inh -1.
Screening Cc1ccc(C(=O)N/C(=C\c2sccc2C)C(=O)NCc2ccncc2)cc1 returned TWEAK Fn14 block 14, HSP90 refold inh -5, LGR2 antag 13 and TROY signal inh -8.
Screening CCC1CCCCN1CC(=O)c1c(C)[nH]c2ccccc12 (stereo not given) returned TWEAK Fn14 block 24, HSP90 refold inh 2, LGR2 antag 9 and TROY signal inh -7.
Screening C[C@@H]1CN([C@H](C)CO)C(=O)c2cccc(NC(=O)c3nc4ccccc4s3)c2O[C@H]1CN(C)Cc1ccncc1 returned LGR2 antag -16.
For C[C@H]1CN([C@@H](C)CO)S(=O)(=O)c2ccc(C#CC3CCCC3)cc2O[C@H]1CN(C)Cc1ccccc1C(=O)O the results were LGR2 antag 10.
Screening C[C@@H]1CN([C@@H](C)CO)C(=O)Cc2cc(NC(=O)CCN3CCOCC3)ccc2O[C@H]1CN(C)CC1CC1 returned LGR2 antag -13.
For O=C(Nc1ccc2c(c1)[C@H]1C[C@H](CC(=O)N3CCc4ccccc4C3)O[C@H](CO)[C@H]1O2)C1CCC1 the results were LGR2 antag 7.
Screening Cc1ccc(-c2cn(-c3ccccc3)c(SCC(=O)NC3CCS(=O)(=O)C3)n2)cc1C (stereo not given) returned TWEAK Fn14 block 20, HSP90 refold inh 0, LGR2 antag -60 and TROY signal inh 52*.
Cc1ccc(/C=[N+](\[O-])c2ccc(N(C)C)cc2)c2nsnc12 was read as TWEAK Fn14 block 57*, HSP90 refold inh 6, LGR2 antag -63 and TROY signal inh 19.
For O=C(C[C@H]1CC[C@H]2[C@@H](COC[C@H](O)CN2Cc2nccs2)O1)NCc1ccccc1F the results were LGR2 antag -11.
Screening CCc1ccc(OCc2nc(-c3ccccn3)no2)c(Br)c1 returned TWEAK Fn14 block 59*, HSP90 refold inh 14 and TROY signal inh 45.
Screening COc1ccc(S(=O)(=O)Nc2cccc3c2O[C@@H](CN(C)C(=O)Nc2ccc(C(F)(F)F)cc2)[C@@H](C)CN([C@H](C)CO)C3=O)cc1 returned LGR2 antag -5.
Screening O=C(c1cc(Cl)ccc1Cl)N1CCN(c2ccccn2)CC1 returned TWEAK Fn14 block 13, HSP90 refold inh 1, LGR2 antag -5 and TROY signal inh 14.
Screening CCOc1cc(/C=C2\COc3ccccc3C2=O)cc(Br)c1OCC(=O)N(C)C returned TWEAK Fn14 block 70*, HSP90 refold inh 16, LGR2 antag -1 and TROY signal inh 79*.
Cn1c(=Nc2ccc(N3CCOCC3)cc2)ccc2ccccc21 was read as TWEAK Fn14 block 72* and HSP90 refold inh -3.
Screening COc1ccc(S(=O)(=O)N(C)C[C@H]2Oc3ccc(NC(=O)Nc4ccc(C(F)(F)F)cc4)cc3C(=O)N([C@H](C)CO)C[C@@H]2C)cc1 returned TWEAK Fn14 block 58*, LGR2 antag -6 and TROY signal inh 30.
